Measured values reported in PubChem BioAssay (NCATS).
Records with an inconclusive call do not appear. The source made the active and inactive calls. Unless noted, calls come from the whole dose curve; as a rule, active = well fitted curve in the direction sought with a large enough effect; inconclusive = small, poorly fitted or top-dose-only effect, or another doubt; inactive = no such curve, though single readings can be large; an effect the other way counts as inactive or inconclusive.

Legend:
[1] = AP1 Signaling Pathway (AID 357; active = well fitted curve in either direction with a large enough effect, not every such curve was filed as active; note: % is set by controls: 0 for no effect and ±100 for the full control effect); conditions: ME-180 AP-1-bla reporter, EGF-induced, beta-lactamase ratio, 5 h; at 38 µM (top of the series)
How it was run: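 ME-180 cells with beta-lactamase reporter under AP-1 response element, stimulated with EC50 EGF; compounds tested in titration series, 5 h at 37 °C. CCF4 substrate added 2.5 h at room temperature; 460/530 nm emission ratio gave %activity and AC50.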

[2] = target: Cytochrome P450 1A2 (Homo sapiens) (UniProt P05177); assay: p450-cyp1a2 (AID 410; calls by dose curve;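 note: -100% = full effect of reference inhibitor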)
Cytochrome P450 1A2 (Homo sapiens), sequence (P05177 whole entry, looked up): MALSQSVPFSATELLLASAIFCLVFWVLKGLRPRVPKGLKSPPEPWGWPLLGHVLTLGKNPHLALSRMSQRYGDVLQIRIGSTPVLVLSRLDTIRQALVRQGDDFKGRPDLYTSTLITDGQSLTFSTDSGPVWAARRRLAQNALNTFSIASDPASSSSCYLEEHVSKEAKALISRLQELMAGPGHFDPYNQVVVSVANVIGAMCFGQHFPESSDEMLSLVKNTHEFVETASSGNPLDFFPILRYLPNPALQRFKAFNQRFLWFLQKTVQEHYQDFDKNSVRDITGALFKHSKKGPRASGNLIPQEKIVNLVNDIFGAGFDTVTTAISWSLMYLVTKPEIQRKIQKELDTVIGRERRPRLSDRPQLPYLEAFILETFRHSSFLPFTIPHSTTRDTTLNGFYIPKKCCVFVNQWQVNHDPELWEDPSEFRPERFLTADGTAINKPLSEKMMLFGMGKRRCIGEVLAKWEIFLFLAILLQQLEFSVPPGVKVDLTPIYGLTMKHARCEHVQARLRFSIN
How it was run: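 Luminescent readout of luciferin formed from Luciferin-ME by human CYP1A2; data normalized against complete inhibition by 57 uM furafylline. Enzyme 20nM, substrate 100uM at Km, 100mM KPO4 buffer, 60 min reaction at room temperature.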

[3] = Stat Signaling Pathway (AID 446; active = well fitted curve in either direction with a large enough effect, not every such curve was filed as active;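 note: ME-180 cervical cancer cells given 40 pM IL-6 alongside compound; SIE-controlled beta-lactamase reporter measured as 460/530 nm FRET emission ratio; % is set by controls: 0 for no effect and ±100 for the full control effect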); conditions: ME-180 SIE beta-lactamase reporter, IL-6 stimulated, 5 h; at 38 µM (top of the series)
How it was run: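 ME-180 SIE-bla cells; overnight plating; cpd + IL-6 40 pM, 5 h, 37 C; LiveBLAzer 2.5 h RT; 460/530 nm emission ratio. Normalized to 300 pM IL-6 and 125 nM JAK inhibitor controls.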

[4] = target: Glucocorticoid receptor (Homo sapiens) (UniProt P04150); assay: GR-GFP Redistribution (AID 450;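 active = compounds whose dose series gives a full or clear partial fitted curve of increased nuclear translocation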; note: potency is the fitted concentration of half-maximal effect); conditions: U2OS GR-GFP nuclear translocation, laser cytometry, 2 h
Glucocorticoid receptor (Homo sapiens), sequence (P04150 whole entry, looked up, the tested form may be a part): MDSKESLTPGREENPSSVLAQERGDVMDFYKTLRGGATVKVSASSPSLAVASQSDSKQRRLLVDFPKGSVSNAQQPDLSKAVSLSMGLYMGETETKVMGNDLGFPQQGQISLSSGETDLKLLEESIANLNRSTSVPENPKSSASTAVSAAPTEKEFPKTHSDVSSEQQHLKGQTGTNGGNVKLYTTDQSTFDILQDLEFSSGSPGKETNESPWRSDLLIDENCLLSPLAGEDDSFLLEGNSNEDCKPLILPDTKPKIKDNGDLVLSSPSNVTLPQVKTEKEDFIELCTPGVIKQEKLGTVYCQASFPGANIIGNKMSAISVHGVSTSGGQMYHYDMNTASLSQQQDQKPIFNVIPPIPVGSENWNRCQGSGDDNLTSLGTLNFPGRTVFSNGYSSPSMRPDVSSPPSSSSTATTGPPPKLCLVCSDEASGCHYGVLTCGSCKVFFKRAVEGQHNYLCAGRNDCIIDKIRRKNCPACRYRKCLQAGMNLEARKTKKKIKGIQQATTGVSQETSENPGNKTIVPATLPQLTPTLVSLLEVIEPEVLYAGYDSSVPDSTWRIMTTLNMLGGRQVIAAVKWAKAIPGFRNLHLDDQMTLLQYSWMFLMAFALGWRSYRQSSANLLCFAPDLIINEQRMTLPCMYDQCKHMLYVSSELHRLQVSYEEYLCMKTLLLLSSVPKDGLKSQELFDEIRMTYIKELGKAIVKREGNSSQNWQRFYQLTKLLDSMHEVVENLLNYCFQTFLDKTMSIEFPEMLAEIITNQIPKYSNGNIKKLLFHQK

[5] = target: Glucocorticoid receptor (Homo sapiens) (UniProt P04150); assay: GR-EFC Redistribution (AID 451; calls by dose curve; note: potency is the fitted concentration of half-maximal effect); conditions: CHO-K1 GR-EFC translocation, beta-gal luminescence, 2 h
How it was run: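 Translocation of GR-ED fusion to nuclear EA restores b-gal, read by luminescence after 1 h room-temperature detection. Engineered CHO-K1 biosensor cells, 1,000/well, exposed 2 h at 37 C to titrations up to 46 uM final.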

[6] = target: Mitogen-activated protein kinase 10 (Mus musculus) (UniProt Q61831); assay: JNK3 AlphaScreen Assay (AID 530; active = well fitted curve in either direction with a large enough effect, not every such curve was filed as active;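 note: kinase came from lysate of stimulated human HepG2 cells; signal reports phosphorylation of biotinylated GST-cJun 1-79 at Ser73 with 10 µM ATP; % is set by controls: 0 for no effect and ±100 for the full control effect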)
How it was run: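 Compound titrations were preincubated 15 minutes at room temperature with substrate, antibody and pre-activated JNK3-containing HepG2 lysate. Reactions were started with 10 uM ATP and stopped with EDTA-containing bead buffer for AlphaScreen detection.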

[7] = target: Guanine nucleotide-binding protein G(i) subunit alpha-1 (Homo sapiens) (UniProt P63096); assay: qHTS Assay for Inhibitors of RGS12 GoLoco Motif Activity (Green Fluorophore) (AID 879);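 note: 0% = labeled peptide with Gαi1 and full inhibition = labeled peptide alone without protein; negative values mean loss of peptide binding seen as reduced polarization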
How it was run: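 Fluorescence polarization assay: 50 nM Gαi1 with 10 nM FITC-labeled RGS12 GoLoco peptide in 10 mM Tris pH 7.5, 150 mM NaCl, 0.1 mM GDP, 0.05% NP40, 10 min at room temperature with compound.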

[8] = target: Cytochrome P450 3A4 (Homo sapiens) (UniProt P08684); assay: qHTS Assay for Activators of Cytochrome P450 3A4 (AID 885); note: nearly all actives have a fitted effect of over 65% in size
Cytochrome P450 3A4 (Homo sapiens), sequence (P08684 whole entry, looked up): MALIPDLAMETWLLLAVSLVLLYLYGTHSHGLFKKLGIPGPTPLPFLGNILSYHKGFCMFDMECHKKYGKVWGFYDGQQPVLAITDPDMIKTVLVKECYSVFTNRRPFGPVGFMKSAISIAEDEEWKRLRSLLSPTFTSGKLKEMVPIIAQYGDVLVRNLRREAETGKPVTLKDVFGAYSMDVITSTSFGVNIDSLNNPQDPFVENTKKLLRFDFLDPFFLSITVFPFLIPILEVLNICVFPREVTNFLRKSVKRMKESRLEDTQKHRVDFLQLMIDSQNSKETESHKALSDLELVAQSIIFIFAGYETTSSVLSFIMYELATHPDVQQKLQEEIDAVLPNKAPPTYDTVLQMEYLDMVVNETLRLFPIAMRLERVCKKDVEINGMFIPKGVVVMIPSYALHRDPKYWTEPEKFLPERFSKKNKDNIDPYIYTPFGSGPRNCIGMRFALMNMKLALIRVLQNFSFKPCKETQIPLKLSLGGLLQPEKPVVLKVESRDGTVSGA
How it was run: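 20nM CYP3A4 + 25uM Luciferin-PPXE (=KM), 200mM KPO4; cpd 10 min RT; NADPH regen, 60 min RT; stop w/ detection buffer, 20 min; luminescence. Normalized to 57 uM ketoconazole.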

[9] = target: Cytochrome P450 2D6 (Homo sapiens) (UniProt P10635); assay: qHTS Assay for Inhibitors and Substrates of Cytochrome P450 2D6 (AID 891); note: potency is the fitted concentration of half-maximal effect; nearly all actives have a fitted effect of over 60% in size
Cytochrome P450 2D6 (Homo sapiens), sequence (P10635 whole entry, looked up): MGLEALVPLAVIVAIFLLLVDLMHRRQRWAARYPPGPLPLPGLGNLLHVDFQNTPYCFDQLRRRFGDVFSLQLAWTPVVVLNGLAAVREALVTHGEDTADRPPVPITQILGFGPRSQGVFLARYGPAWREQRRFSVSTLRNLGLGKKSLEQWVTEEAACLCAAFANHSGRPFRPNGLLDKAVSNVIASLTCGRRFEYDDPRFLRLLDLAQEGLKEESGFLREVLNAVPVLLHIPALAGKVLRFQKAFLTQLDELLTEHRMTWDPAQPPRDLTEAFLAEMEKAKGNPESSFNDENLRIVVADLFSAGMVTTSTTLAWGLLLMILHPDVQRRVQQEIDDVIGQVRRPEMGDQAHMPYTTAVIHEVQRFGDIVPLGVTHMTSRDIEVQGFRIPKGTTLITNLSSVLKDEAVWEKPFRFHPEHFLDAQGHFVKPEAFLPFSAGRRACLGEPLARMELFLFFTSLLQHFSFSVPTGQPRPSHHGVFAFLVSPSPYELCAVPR
How it was run: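 Human CYP2D6 (5 nM) with 30 uM Luciferin-ME EGE (at Km) in 100 mM KPO4, compound preincubated 10 min, then NADPH regeneration system for 60 min at room temperature. Luciferin read by luminescence; normalized to 1.43 uM quinidine.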

[10] = target: Pyruvate kinase (Leishmania mexicana) (UniProt Q27686); assay: qHTS Validation Assay for Inhibitors of Leishmania Mexicana Pyruvate Kinase (AID 945);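 note: 0% = DMSO only neutral control wells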
Pyruvate kinase (Leishmania mexicana), sequence (Q27686 2-499 E452W): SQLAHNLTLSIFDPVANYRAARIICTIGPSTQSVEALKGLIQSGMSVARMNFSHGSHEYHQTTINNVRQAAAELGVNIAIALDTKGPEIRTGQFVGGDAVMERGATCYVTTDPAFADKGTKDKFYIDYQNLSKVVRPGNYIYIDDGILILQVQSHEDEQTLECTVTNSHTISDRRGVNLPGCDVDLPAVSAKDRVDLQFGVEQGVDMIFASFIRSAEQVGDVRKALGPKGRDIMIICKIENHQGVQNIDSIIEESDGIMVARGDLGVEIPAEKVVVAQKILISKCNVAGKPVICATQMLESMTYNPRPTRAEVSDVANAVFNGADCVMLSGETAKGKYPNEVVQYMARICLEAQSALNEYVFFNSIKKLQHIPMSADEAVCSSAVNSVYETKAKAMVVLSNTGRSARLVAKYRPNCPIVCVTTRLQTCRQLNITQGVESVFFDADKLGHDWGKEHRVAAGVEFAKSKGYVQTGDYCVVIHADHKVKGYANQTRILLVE
How it was run: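 Read-out: luminescence from PKLight stop/detection reagent, data normalized to DMSO. Reaction: 0.2 nM E451W LmPYK, 0.5 mM PEP, 0.1 mM ADP, pH 7.2, 1 h room temperature.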

[11] = target: Alpha-galactosidase A (Homo sapiens) (UniProt P06280); assay: Counterscreen for Glucocerebrosidase Inhibitors: qHTS Assay for Human alpha-Galactosidase at pH 4.5 (AID 992); note: 0% is about no effect
Alpha-galactosidase A (Homo sapiens), sequence (P06280 whole entry, looked up): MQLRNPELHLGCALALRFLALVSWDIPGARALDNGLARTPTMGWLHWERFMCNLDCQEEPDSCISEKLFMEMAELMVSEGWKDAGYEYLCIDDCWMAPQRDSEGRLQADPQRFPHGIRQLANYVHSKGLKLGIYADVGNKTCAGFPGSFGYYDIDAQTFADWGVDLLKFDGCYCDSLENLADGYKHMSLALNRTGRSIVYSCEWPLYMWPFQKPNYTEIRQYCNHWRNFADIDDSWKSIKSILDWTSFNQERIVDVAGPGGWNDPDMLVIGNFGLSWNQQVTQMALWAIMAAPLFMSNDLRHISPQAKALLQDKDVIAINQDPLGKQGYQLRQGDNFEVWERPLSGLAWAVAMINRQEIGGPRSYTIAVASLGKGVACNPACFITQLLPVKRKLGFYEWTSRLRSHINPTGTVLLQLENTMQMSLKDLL
How it was run: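 Enzyme at 2 nM final was combined with compound (0.7 nM to 77 uM) and 80 uM 4-methylumbelliferyl alpha-D-galactopyranoside in 50 mM citric acid, 0.005% Tween-20, pH 4.5. After 20 min at room temperature, fluorescence was read (Ex 365/Em 440 nm); AC50 came from Hill fits.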

[12] = target: alpha-glucosidase (Oryza sativa, rice) (UniProt Q653V4); assay: Counterscreen for Glucocerebrosidase Inhibitors: qHTS Assay for Rice alpha-Glucosidase at pH 5.0 (AID 997);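 note: 0% = full activity with enzyme and -100% = basal without enzyme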
How it was run: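 Rice alpha-glucosidase (4 nM final) with 400 uM 4-methylumbelliferyl-alpha-D-glucopyranoside in citrate buffer pH 5.0, 20 min at room temperature, stopped at pH 10; fluorescence 365/440 nm, compounds 0.7 nM–77 uM, AC50 from Hill fits.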

[13] = Validation of Assay for Modulators of Lamin A Splicing (AID 1459; active = well fitted curve in the direction sought with a large enough effect in the signal ratio; the % refers to the signal ratio;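 note: cells exposed to compound for two days before reading; 0% is about no effect; ratio rise marks activators and ratio drop marks inhibitors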)
How it was run: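 Dual-reporter HeLa S3 line (lamin A-EGFP minigene, DsRed2) treated with compounds 48 hrs, 0.5% DMSO final. Endpoint: EGFP/DsRed2 total intensity ratio from laser-scanning microplate cytometry.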

[14] = qHTS Assay for Lipid Storage Modulators (AID 1519; calls by dose curve); conditions: Drosophila S3 cells, BODIPY lipid droplet/cell ratio, laser cytometry, cells loaded with oleic acid
How it was run: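 Cells seeded at 5,000 per well were treated with compounds over a concentration series and loaded with oleic acid (400 uM, as added). Lipid droplet fluorescence (488 nm excitation, 500-530 nm channel) was read by laser-scanning cytometry and normalized to 20 uM Triacsin C.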

[15] = target: DNA repair nuclease/redox regulator APEX1 (Homo sapiens) (UniProt P27695); assay: qHTS Validation Assay for Inhibitors of the Human Apurinic/apyrimidinic Endonuclease 1 (APE1) (AID 1705;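 note: TAMRA fluorescence gain over two minutes as APE1 cuts a quenched THF abasic duplex; % is set by controls: 0 for no effect and ±100 for the full control effect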)
DNA repair nuclease/redox regulator APEX1 (Homo sapiens), sequence (P27695 whole entry, looked up): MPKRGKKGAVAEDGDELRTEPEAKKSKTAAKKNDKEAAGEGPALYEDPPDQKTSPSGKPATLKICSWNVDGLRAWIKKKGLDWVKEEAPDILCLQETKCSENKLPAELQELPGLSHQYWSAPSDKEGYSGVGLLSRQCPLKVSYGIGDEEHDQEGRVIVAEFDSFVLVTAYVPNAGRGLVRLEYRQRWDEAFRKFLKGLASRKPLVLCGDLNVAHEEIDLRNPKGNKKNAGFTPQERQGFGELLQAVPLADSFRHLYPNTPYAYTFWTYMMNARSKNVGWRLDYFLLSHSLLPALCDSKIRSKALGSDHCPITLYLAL
How it was run: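 Substrate: 50 nM final fluorophore/quencher THF-abasic duplex. Enzyme preincubated with compounds 15 min, RT. Progress derived from fluorescence difference, third minus first kinetic read.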

[16] = target: Endonuclease 4 (Escherichia coli (strain K12)) (UniProt P0A6C1); assay: Counterscreen for APE1 Inhibitors: qHTS Validation Assay for Inhibitors of Endonuclease IV (AID 1708); note: % is set by controls: 0 for no effect and ±100 for the full control effect
How it was run: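 qHTS concentration-response format; LOPAC1280 tested under APE1-screen conditions. 2 nM enzyme, 15 min compound preincubation at RT, then 50 nM TAMRA/BHQ-2 abasic substrate; kinetic fluorescence read, three reads at 60 s intervals.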

[17] = qHTS for differential inhibitors of proliferation of Plasmodium falciparum line 7G8 (AID 1815);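 note: potency is the fitted concentration of half-maximal effect; parasite growth measured after three days of incubation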
[18] = qHTS for differential inhibitors of proliferation of Plasmodium falciparum line D10 (AID 1877);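 note: parasites grown with compound for 72 h before DNA staining; plate controls were vehicle wells for no effect and reference inhibitor wells for full effect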
[19] = qHTS for differential inhibitors of proliferation of Plasmodium falciparum line W2 (AID 1883); conditions: Potency: Plasmodium falciparum W2 proliferation inhibition;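 note: potency is the fitted concentration of half-maximal effect; parasites grown with compound for 72 h before lysis and staining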
[20] = target: Ferritin light chain (Equus caballus) (UniProt P02791); assay: qHTS Validation Assay for Identification of Novel General Anesthetics (AID 2323); note: % is set by controls: 0 for no effect and ±100 for the full control effect
Ferritin light chain (Equus caballus), sequence (P02791 2-175 limits assumed): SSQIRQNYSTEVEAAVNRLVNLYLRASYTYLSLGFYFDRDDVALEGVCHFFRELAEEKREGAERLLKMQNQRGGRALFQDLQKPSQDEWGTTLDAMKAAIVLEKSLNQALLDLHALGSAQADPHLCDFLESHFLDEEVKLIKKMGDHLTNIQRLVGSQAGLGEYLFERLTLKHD
How it was run: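 Normalized fluorescence response, scaled between free 1-AMA and 1-AMA/apoferritin complex, fitted to a four-parameter Hill equation for concentration-effect values. Binding mix: 10 uM horse-spleen apoferritin, 50% saturated 1-AMA in PBS; read 380/535 nm after 10 min.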

[21] = target: ATP-dependent DNA helicase Q1 (Homo sapiens) (UniProt P46063); assay: qHTS Validation Assay for Inhibitors of RecQ-Like Dna Helicase 1 (RECQ1) (AID 2353);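 note: plate controls were DMSO vehicle for no effect and enzyme-free control for full effect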
ATP-dependent DNA helicase Q1 (Homo sapiens), sequence (P46063 whole entry, looked up): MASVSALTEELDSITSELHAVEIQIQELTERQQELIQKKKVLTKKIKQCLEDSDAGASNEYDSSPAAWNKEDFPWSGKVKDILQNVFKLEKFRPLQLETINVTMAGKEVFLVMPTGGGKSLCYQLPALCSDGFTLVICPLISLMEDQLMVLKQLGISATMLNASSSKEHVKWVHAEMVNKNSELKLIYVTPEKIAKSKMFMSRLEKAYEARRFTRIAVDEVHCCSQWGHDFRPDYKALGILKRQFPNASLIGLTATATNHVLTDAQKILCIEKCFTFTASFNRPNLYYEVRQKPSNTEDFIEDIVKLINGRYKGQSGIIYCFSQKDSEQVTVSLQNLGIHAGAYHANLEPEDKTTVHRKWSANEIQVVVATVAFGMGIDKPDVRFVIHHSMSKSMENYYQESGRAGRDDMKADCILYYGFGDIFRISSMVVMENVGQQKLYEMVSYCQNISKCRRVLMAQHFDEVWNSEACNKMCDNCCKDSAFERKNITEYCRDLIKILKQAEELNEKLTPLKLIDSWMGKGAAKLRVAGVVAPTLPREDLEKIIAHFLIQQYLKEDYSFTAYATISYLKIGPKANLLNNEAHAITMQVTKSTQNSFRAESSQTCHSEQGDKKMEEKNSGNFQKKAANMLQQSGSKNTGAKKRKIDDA
How it was run: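 50 nM RECQ1T1 preincubated 15 min with compound in Tris pH 8.0 buffer with MgCl2, DTT, Tween-20 and 2.5 ug/ml poly(dI-dC); started with 200 nM TAMRA/BHQ-2 forked duplex and 2 mM ATP. Unwinding read as fluorescence (525/598 nm), two reads 2 h apart.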

[22] = Cytometric Cell-Based qHTS for Inhibitors of the mTORC1 Signaling Pathway in MEF (Tsc2-/-, p53-/-) Cells (AID 2660);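 note: Tsc2 and p53 null MEFs carrying empty vector with compound for 24 h; percent of cells above a phospho-rpS6 to PI ratio cutoff in each well; plate controls were DMSO for no effect and rapamycin for full effect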
How it was run: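 Readout: Alexa-488 phospho-rpS6 (Ser235/236) intensity divided by PI intensity, thresholded against 7.5 nM rapamycin wells and reported as % positive cells. PI cell count served as the viability measure. Compound exposure was 24 hrs at 37 degree Celsius.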

[23] = High Content Imaging Cell-Based qHTS for Inhibitors of the mTORC1 Signaling Pathway in MEF (Tsc2-/-, p53-/-) Cells (AID 2666); conditions: at 38.3 µM (top of the series);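 note: percent of cells scored positive for phospho-rpS6 Ser235/236 immunostaining by imaging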
How it was run: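 Cells were plated, dosed with compound after 24 hrs, and incubated another 24 hrs at 37 degree Celsius. Fixed cells were immunostained for phospho-rpS6 Ser235/236 and counterstained, and the normalized signal was scored as % active cells against rapamycin and DMSO controls.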

[24] = High Content Imaging Cell-Based qHTS for Inhibitors of the mTORC1 Signaling Pathway in MEF Cells (AID 2667);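 note: Tsc2-/- p53-/- MEFs stably re-expressing wild-type Tsc2 exposed 24 h; plate controls were DMSO wells for no effect and rapamycin control wells for full effect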
How it was run: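 Immunofluorescence for rpS6 phosphorylation in MEFs of Tsc2-/-, p53-/- background rescued with WT Tsc2. Compound exposure lasted 24 hrs. Inhibition was scored against rapamycin-treated control wells.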

[25] = Validation screen for small molecules that induce DNA re-replication in MCF 10A normal breast cells (AID 463097); note: 0% is about no effect; nearly all actives have a fitted effect of over 60% in size
How it was run: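 Following 48 hr compound incubation (37 C, 5% CO2), MCF 10A cells receive Hoechst for 40 min at 37 C. Nuclei are then scanned (excitation 405 nm, emission 500-530 nm) for total fluorescence intensity.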

[26] = target: Ubiquitin carboxyl-terminal hydrolase 2 (Homo sapiens) (UniProt O75604); assay: qHTS Validation Assay for Inhibitors of Ubiquitin-specific Protease USP2a Using CHOP2 as the Reporter (AID 463106);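 note: plate controls were DMSO for no effect and full inhibition by NEM for full effect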
How it was run: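 10nM USP2 core + cpd, 30min RT; add 25nM Ub-CHOP2/25nM substrate; 60min RT; FI 485/531nm. Buffer Tris pH 8.0, CaCl2, BME, CHAPS. Norm. to NEM = 100% inhibition; time-zero read flags fluorescent artifacts.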

[27] = target: DNA polymerase III PolC-type (Bacillus subtilis (strain 168)) (UniProt P13267); assay: qHTS Validation Assay for the Inhibitors of DNA Replication in Gram-Positive Bacteria (AID 485295);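 note: reconstituted holoenzyme with PolC plus beta clamp SSB and primase; PicoGreen fluorescence of double-stranded DNA made on primed circular M13 template; 0% = DMSO wells and -100% = EDTA-quenched background wells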
How it was run: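 Inhibition of DNA synthesis by the reconstituted PolC holoenzyme, monitored through PicoGreen staining of dsDNA formed from ssM13Gori, dNTPs and NTPs, with compound preincubation and room-temperature reaction.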

[28] = target: Tumor susceptibility gene 101 protein (Homo sapiens) (UniProt Q99816); assay: qHTS Validation Assay for Iinhibitors of HIV-1 Budding by Blocking the Interaction of PTAP/TSG101 (AID 485342; calls by dose curve; note: 0% is about no effect)
Tumor susceptibility gene 101 protein (Homo sapiens), sequence (Q99816 whole entry, looked up, the tested form may be a part): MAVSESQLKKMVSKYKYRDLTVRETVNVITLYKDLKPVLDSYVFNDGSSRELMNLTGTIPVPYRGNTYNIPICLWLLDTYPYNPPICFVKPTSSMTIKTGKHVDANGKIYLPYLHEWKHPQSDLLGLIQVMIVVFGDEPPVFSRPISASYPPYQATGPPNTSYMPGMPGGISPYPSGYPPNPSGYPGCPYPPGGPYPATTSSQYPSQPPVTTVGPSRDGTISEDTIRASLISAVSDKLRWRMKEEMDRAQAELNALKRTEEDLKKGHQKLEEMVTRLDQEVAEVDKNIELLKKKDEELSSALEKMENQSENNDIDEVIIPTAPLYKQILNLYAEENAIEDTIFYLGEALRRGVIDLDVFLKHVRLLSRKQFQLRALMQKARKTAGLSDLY
How it was run: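 Compound wells held the Tsg101 binding domain (10 uM) and a FITC-conjugated PTAP peptide (50 nM) in buffer at pH 7.5 containing 0.15 M NaCl and 0.01% Tween 20; polarization was recorded after 20 min, r.t.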

[29] = qHTS Validation Assay to Find Inhibitors of Chronic Active B-Cell Receptor Signaling (AID 485345; active = well fitted curve in the direction sought with a large enough effect in the main read-out, with a control signal flat, not every such curve was filed as active;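 note: 0% = untreated basal cells and 100% = 10 µM MG-132 proteasome inhibitor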)
How it was run: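 Read-out: ratio of filter-corrected green (IkappaBalpha fusion) to red (native) luciferase signal in doxycycline-induced TMD8 cells after 4 h at 37C. Titration spanned 46 uM–3 nM; Data were normalised to basal cells and 10 uM MG-132 wells.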

[30] = target: Beta-2 adrenergic receptor (Homo sapiens) (UniProt P07550); assay: qHTS validation assay of beta-arrestin-biased ligands of beta2-adrenergic receptor (AID 485366); note: 0% is about no effect
How it was run: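 Tango cells (recombinant beta2-AR with recombinant beta-arrestin; recruitment releases tTA driving luciferase) were treated with compounds titrated up to 46 microM for 18 hr at 37 degrees C. Luminescence gave %Activity, and concentration-response curves were curve-classified.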

[31] = Quantitative high throughput screen for delayed death inhibitors of the malarial parasite plastid, 48 hour incubation (AID 488752); note: % is set by controls: 0 for no effect and ±100 for the full control effect; nearly all actives have a fitted effect of over 65% in size
How it was run: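 Readout is firefly luciferase luminescence from a reporter integrated into the parasite genome, with lower signal taken as inhibited growth. Infected red cells (0.1% parasitemia, 2% hematocrit final) are cultured with compound for one 48 h cycle at 37 C.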

C1CCC(N=C(NC23CC4CC(CC(C4)C2)C3)N2CCOCC2)CC1
active: Potency [9] 0.631 µM | Potency [17] 7.94 µM | Potency [19] 7.08 µM
-17.8%: max response ([14]; measured here: lipid channel max response)
inactive: activity change, negative = inhibition [1] 8.68% | Potency [2] | activity, negative = inhibition [3] 17.1% | Potency [4] > 46 µM | Potency [5] > 46 µM | Potency [6] | outcome [7] | Potency [8] | Potency [10] | outcome [11] | outcome [12] | outcome [13] | activity change, negative = inhibition ([14]; at 57.5 µM (top of the series)) 1.57% | Potency [15] | Potency [16] | Potency [18] | outcome [20] | Potency [21] | outcome [22] | outcome [23] | Potency [24] | Potency [25] | Potency [26] | Potency [27] | outcome [28] | outcome [29] | outcome [30] | Potency [31]
-18.7%: max response ([14]; measured here: cell count channel max response)
